Source: PubChem BioAssay (NCATS)
Results filed as inconclusive are left out. Where a call stands in place of a potency, no number is given. A number with no mark means an inactive call. Activity calls are given as the source filed them. Calls follow the shape of the dose curve; as a rule, active = well fitted curve in the direction sought with a large enough effect; inconclusive = small, poorly fitted or top-dose-only effect, or another doubt; inactive = no such curve, though single readings can be large; an effect the other way counts as inactive or inconclusive.

What was measured:
AS120 = experiment: qHTS profiling for inhibitors of Plasmodium falciparum proliferation (AID 504749); also: nearly all actives have a fitted effect of over 60% in size; details: P. falciparum in erythrocytes, SYBR Green DNA, 72 h; series mostly up to 28.7 µM
Procedure, shortened: (§1)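 P. falciparum-infected erythrocytes (0.3% parasitemia, 2.5% hematocrit final) were exposed to compounds for 72 h at 37 C in 5% CO2, then lysed with SYBR Green buffer overnight at room temperature; parasite DNA fluorescence was normalized to artemisinin and DMSO controls.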

CP203 = experiment: as above; details: P. falciparum in erythrocytes, SYBR Green DNA, 72 h; series mostly up to 28.7 µM
Procedure, shortened: as §1

CP215 = experiment: as above; details: P. falciparum in erythrocytes, SYBR Green DNA, 72 h; series mostly up to 28.7 µM
Procedure, shortened: as §1

CP247 = experiment: as above; details: P. falciparum in erythrocytes, SYBR Green DNA, 72 h; series mostly up to 28.7 µM
Procedure, shortened: as §1

CP265 = experiment: as above; details: P. falciparum in erythrocytes, SYBR Green DNA, 72 h; series mostly up to 12.8 µM
Procedure, shortened: as §1

CP335 = experiment: as above; details: P. falciparum in erythrocytes, SYBR Green DNA, 72 h; series mostly up to 12.8 µM
Procedure, shortened: as §1

DIV14 = experiment: as above; details: P. falciparum in erythrocytes, SYBR Green DNA, 72 h; series mostly up to 28.7 µM
Procedure, shortened: as §1

ICS = experiment: as above; details: P. falciparum in erythrocytes, SYBR Green DNA, 72 h; series mostly up to 28.7 µM
Procedure, shortened: as §1

PAD = experiment: as above; details: P. falciparum in erythrocytes, SYBR Green DNA, 72 h; series mostly up to 28.7 µM
Procedure, shortened: as §1

SC27B = experiment: as above; details: P. falciparum in erythrocytes, SYBR Green DNA, 72 h; series mostly up to 28.7 µM
Procedure, shortened: as §1

W2 = experiment: as above; details: P. falciparum in erythrocytes, SYBR Green DNA, 72 h; series mostly up to 12.8 µM
Procedure, shortened: as §1

7G8 = experiment: as above; details: P. falciparum in erythrocytes, SYBR Green DNA, 72 h; series mostly up to 12.8 µM
Procedure, shortened: as §1

DIV17 = experiment: as above; details: P. falciparum in erythrocytes, SYBR Green DNA, 72 h; series mostly up to 28.7 µM
Procedure, shortened: as §1

PC26 = experiment: as above; details: P. falciparum in erythrocytes, SYBR Green DNA, 72 h; series mostly up to 28.7 µM
Procedure, shortened: as §1

TAB113 = experiment: as above; details: P. falciparum in erythrocytes, SYBR Green DNA, 72 h; series mostly up to 28.7 µM
Procedure, shortened: as §1

TAB165 = experiment: as above; details: P. falciparum in erythrocytes, SYBR Green DNA, 72 h; series mostly up to 28.7 µM
Procedure, shortened: as §1

[1] = biological target: Cytochrome P450 2C19 (Homo sapiens) (UniProt P33261); experiment: qHTS Assay for Inhibitors and Substrates of Cytochrome P450 2C19 (AID 899); also: nearly all actives have a fitted effect of over 60% in size
Procedure, shortened: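 Human CYP2C19 (5nM) with Luciferin-H EGE at 10uM (its KM) in 50mM KPO4 was preincubated with compound for 10 min at 37C. NADPH regeneration started a 60 min 37C reaction. Luciferin was read by luminescence, normalized to 57uM ketoconazole.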

CP260 = experiment: qHTS profiling for inhibitors of Plasmodium falciparum proliferation (AID 504749); also: nearly all actives have a fitted effect of over 60% in size; details: P. falciparum in erythrocytes, SYBR Green DNA, 72 h; series mostly up to 28.7 µM
Procedure, shortened: as §1

[2] = biological target: Cytochrome P450 3A4 (Homo sapiens) (UniProt P08684); experiment: qHTS Assay for Inhibitors and Substrates of Cytochrome P450 3A4 (AID 884); also: nearly all actives have a fitted effect of over 50% in size
Procedure, shortened: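 20 nM human CYP3A4 with 25 uM Luciferin-PPXE (at KM) in 200 mM KPO4, preincubated 10 min with compound; NADPH regeneration started a 60 min RT reaction. Luciferin detected by luminescence, normalized to 57 uM ketoconazole as full inhibition.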
Potency is read from the fitted curve at half-maximal effect.

Sequence of Cytochrome P450 3A4 (Homo sapiens) (P08684 whole entry, looked up): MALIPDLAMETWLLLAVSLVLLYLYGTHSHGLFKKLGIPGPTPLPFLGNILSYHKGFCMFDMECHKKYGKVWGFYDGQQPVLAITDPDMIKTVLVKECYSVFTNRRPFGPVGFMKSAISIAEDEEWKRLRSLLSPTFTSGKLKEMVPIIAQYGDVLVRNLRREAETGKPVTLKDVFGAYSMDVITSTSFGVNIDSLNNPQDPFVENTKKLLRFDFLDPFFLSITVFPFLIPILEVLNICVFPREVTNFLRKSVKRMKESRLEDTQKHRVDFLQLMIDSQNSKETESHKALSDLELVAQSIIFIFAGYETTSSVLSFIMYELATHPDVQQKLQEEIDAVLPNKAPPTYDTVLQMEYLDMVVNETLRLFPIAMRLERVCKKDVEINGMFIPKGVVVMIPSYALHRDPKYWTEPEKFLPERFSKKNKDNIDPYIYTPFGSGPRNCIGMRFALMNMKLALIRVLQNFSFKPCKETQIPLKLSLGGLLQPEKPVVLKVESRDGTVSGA
Sequence of Cytochrome P450 2C19 (Homo sapiens) (P33261 whole entry, looked up): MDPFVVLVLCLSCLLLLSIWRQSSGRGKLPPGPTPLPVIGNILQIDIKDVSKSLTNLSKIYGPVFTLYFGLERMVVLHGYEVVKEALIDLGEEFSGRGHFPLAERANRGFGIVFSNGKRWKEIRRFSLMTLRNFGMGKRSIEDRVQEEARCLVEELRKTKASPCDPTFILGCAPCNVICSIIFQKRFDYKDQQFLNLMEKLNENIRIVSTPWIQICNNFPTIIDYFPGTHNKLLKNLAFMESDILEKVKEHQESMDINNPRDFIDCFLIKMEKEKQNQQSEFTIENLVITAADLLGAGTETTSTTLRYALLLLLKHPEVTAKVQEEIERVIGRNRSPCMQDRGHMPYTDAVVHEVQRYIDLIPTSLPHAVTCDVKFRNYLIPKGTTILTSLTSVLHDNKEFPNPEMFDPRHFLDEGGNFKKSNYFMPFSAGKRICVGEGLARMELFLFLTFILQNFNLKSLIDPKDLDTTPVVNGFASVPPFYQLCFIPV

C[C@@]12CCC(=O)C=C1C=C[C@H]1[C@H]3CC[C@](O)(CCC(=O)O)[C@]3(C)CC[C@@H]12
Potency (AS120): inactive | Potency (CP203): inactive | Potency (CP215): inactive | Potency (CP247): inactive | Potency (CP265): inactive | Potency (CP335): inactive | Potency (DIV14): inactive | Potency (ICS): 3.55 µM (active) | Potency (PAD): inactive | Potency (SC27B): inactive | Potency (W2): 5.73 µM (active)

C#CCN(C)[C@@H](C)Cc1ccccc1
Potency (7G8): inactive | Potency (AS120): inactive | Potency (CP203): inactive | Potency (CP215): inactive | Potency (CP247): inactive | Potency (CP265): inactive | Potency (CP335): inactive | Potency (DIV17): inactive | Potency (ICS): inactive | Potency (PAD): inactive | Potency (PC26): inactive | Potency (SC27B): inactive | Potency (TAB113): inactive | Potency (TAB165): inactive | Potency (W2): inactive

COc1ccc2c(c1OC)CN1CCc3cc4c(cc3[C@H]1C2)OCO4
Potency [1]: 1.26 µM (active) | Potency (7G8): 3.55 µM (active) | Potency (CP215): 2.03 µM (active) | Potency (DIV14): 2.56 µM (active) | Potency (DIV17): 4.55 µM (active) | Potency (PAD): 3.16 µM (active) | Potency (TAB113): 3.16 µM (active) | Potency (W2): 2.28 µM (active)

CCC[C@@](C)(COC(N)=O)COC(=O)NC(C)C
Potency [1]: inactive

C[C@H](N)[C@@H](O)c1ccccc1
Potency (7G8): inactive | Potency (AS120): inactive | Potency (CP203): inactive | Potency (CP215): inactive | Potency (CP247): inactive | Potency (CP260): inactive | Potency (CP265): inactive | Potency (CP335): inactive | Potency (DIV14): inactive | Potency (DIV17): inactive | Potency (ICS): inactive | Potency (PAD): inactive | Potency (PC26): inactive | Potency (SC27B): inactive | Potency (TAB113): inactive | Potency (TAB165): inactive | Potency (W2): inactive

CC(C)c1c(CN(C)[C@@H](C)Cc2ccccc2)n(C)n(-c2ccccc2)c1=O
Potency [2]: 3.98 µM (active) | Potency (AS120): inactive | Potency (CP203): inactive | Potency (CP215): inactive | Potency (CP247): inactive | Potency (CP260): inactive | Potency (CP265): inactive | Potency (CP335): inactive | Potency (DIV14): inactive | Potency (DIV17): inactive | Potency (PAD): inactive | Potency (PC26): inactive | Potency (SC27B): inactive | Potency (TAB113): inactive | Potency (TAB165): inactive

N[C@H]1C[C@H]1c1ccccc1
Potency (7G8): inactive | Potency (AS120): inactive | Potency (CP203): inactive | Potency (CP215): inactive | Potency (CP247): inactive | Potency (CP265): inactive | Potency (CP335): inactive | Potency (DIV14): inactive | Potency (DIV17): inactive | Potency (ICS): inactive | Potency (PAD): inactive | Potency (PC26): inactive | Potency (SC27B): inactive | Potency (TAB113): inactive | Potency (TAB165): inactive | Potency (W2): inactive

CC(=O)OCC(=O)[C@@H]1CC[C@H]2[C@H]3CC[C@H]4C[C@@H](O)CC[C@]4(C)[C@@H]3C(=O)C[C@@]12C
Potency (7G8): inactive | Potency (AS120): inactive | Potency (CP203): inactive | Potency (CP215): inactive | Potency (CP247): inactive | Potency (CP265): inactive | Potency (CP335): inactive | Potency (DIV14): inactive | Potency (DIV17): inactive | Potency (ICS): inactive | Potency (PAD): inactive | Potency (PC26): inactive | Potency (SC27B): inactive | Potency (TAB113): inactive | Potency (TAB165): inactive | Potency (W2): inactive

COc1cc2c(cc1OC)[C@H](C)NCC2
Potency [1]: inactive

C=C1C/C(=C\C)C(=O)O[C@@H]2CCN3CC=C(COC(=O)[C@@]1(C)O)[C@H]23
Potency [1]: inactive

CCN1C[C@]2(C)CC[C@H](OC)[C@@]34[C@@H]2[C@H](OC(C)=O)[C@]2(OCO[C@@]25C[C@@H](OC)[C@@H]2C[C@@]3(O)[C@H]5[C@@H]2OC)[C@H]14
Potency [1]: inactive

COc1ccc(C[C@H]2c3cc(OC)c(OC)cc3CCN2C)cc1OC
Potency [1]: inactive

CC(C)C[C@H]1C(=O)N2CCC[C@@H]2[C@@]2(O)O[C@](NC(=O)[C@@H]3C=C4c5cccc6[nH]cc(c56)C[C@@H]4N(C)C3)(C(C)C)C(=O)N12
Potency [2]: 2 µM (active)

CN1CC[C@]2(C)c3cc(O)ccc3N(C)[C@@H]12
Potency [1]: 12.6 µM (active)

CC[C@]1(c2cccc(O)c2)CCCCN(C)C1
Potency (7G8): inactive | Potency (CP247): inactive | Potency (CP260): inactive | Potency (ICS): inactive | Potency (TAB113): inactive | Potency (W2): 3.22 µM (active)

C[N+]1([O-])[C@@H]2CC[C@H]1CC(OC(=O)[C@@H](CO)c1ccccc1)C2 (some centres undefined)
Potency (7G8): inactive | Potency (AS120): inactive | Potency (CP203): inactive | Potency (CP215): inactive | Potency (CP247): inactive | Potency (CP260): inactive | Potency (CP265): inactive | Potency (CP335): inactive | Potency (DIV14): inactive | Potency (DIV17): inactive | Potency (ICS): inactive | Potency (PAD): inactive | Potency (PC26): inactive | Potency (SC27B): inactive | Potency (TAB113): inactive | Potency (TAB165): inactive | Potency (W2): inactive

NCC[C@H](O)C(=O)N[C@H]1C[C@@H](N)[C@@H](O[C@H]2O[C@@H](CN)[C@@H](O)[C@@H](O)[C@@H]2N)[C@@H](O[C@H]2O[C@@H](CO)[C@@H](O)[C@@H]2O)[C@@H]1O
Potency (7G8): inactive | Potency (AS120): inactive | Potency (CP203): inactive | Potency (CP215): inactive | Potency (CP247): inactive | Potency (CP260): inactive | Potency (CP265): inactive | Potency (CP335): inactive | Potency (DIV14): inactive | Potency (DIV17): inactive | Potency (ICS): inactive | Potency (PAD): inactive | Potency (PC26): inactive | Potency (SC27B): inactive | Potency (TAB165): inactive | Potency (W2): inactive

Clc1ccc([C@@H](OCCN2CCCCC2)c2ccccc2)cc1
Potency (7G8): 3.55 µM (active) | Potency (CP260): 3.16 µM (active) | Potency (DIV17): 4.55 µM (active) | Potency (ICS): 1.58 µM (active) | Potency (W2): 1.81 µM (active)

c1ccc2c(c1)[nH]c1cnccc12
Potency [2]: inactive

CC[C@H]1C(=O)OC[C@H]1Cc1cncn1C
Potency [2]: 3.16 µM (active)

CC(C)N(CC[C@@](C(N)=O)(c1ccccc1)c1ccccn1)C(C)C
Potency (7G8): inactive | Potency (AS120): inactive | Potency (CP203): inactive | Potency (CP215): inactive | Potency (CP247): inactive | Potency (CP260): inactive | Potency (CP265): inactive | Potency (CP335): inactive | Potency (DIV14): inactive | Potency (DIV17): inactive | Potency (ICS): inactive | Potency (PAD): inactive | Potency (PC26): inactive | Potency (SC27B): inactive | Potency (TAB113): inactive | Potency (TAB165): inactive

CN[C@@H](C)[C@H]1CC[C@@H](N)[C@@H](O[C@@H]2[C@@H](O)[C@@H](O[C@H]3OC[C@@](C)(O)[C@@H](NC)[C@@H]3O)[C@H](N)C[C@@H]2N)O1 (tested in a mixture with another compound)
Potency (7G8): inactive | Potency (AS120): inactive | Potency (CP203): inactive | Potency (CP247): inactive | Potency (CP260): inactive | Potency (CP265): inactive | Potency (CP335): inactive | Potency (DIV14): inactive | Potency (DIV17): inactive | Potency (ICS): inactive | Potency (PAD): inactive | Potency (PC26): inactive | Potency (SC27B): inactive | Potency (TAB113): inactive | Potency (TAB165): inactive | Potency (W2): inactive

C[C@@]12CC[C@H](O)C[C@@H]1CC[C@H]1[C@H]2CC[C@@]2(C)[C@@H](C3=CC(=O)OC3)CC[C@]12O
Potency [2]: 3.16 µM (active)
